Records with an inconclusive call do not appear. Active and inactive are the calls of the source. How the source made its calls: active means hit-call score of the fitted dose curve at least 0.9, where 1 is the maximum; inconclusive means response in the unintended direction; inactive means score below 0.9.

For the experiment, the target named is Androgen receptor (Homo sapiens) (UniProt P10275). Description: ATG_AR_TRANS: Attagene TRANS-FACTORIAL HepG2 Assay for human Androgen Receptor (AR) (AID 2282973). The conditions noted are these: HepG2 Attagene TRANS-FACTORIAL AR reporter transcription. The essentials: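 Readout is reporter transcript abundance, quantified by fluorescent RT-PCR products separated on capillary electrophoresis. Human HepG2 liver cells carried transiently transfected NR-Gal4 chimera plus GAL4-UAS reporter constructs and were dosed for 24 h; activity scored upward versus DMSO.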
Sequence of Androgen receptor (Homo sapiens) (P10275 whole entry, looked up, the tested form may be a part): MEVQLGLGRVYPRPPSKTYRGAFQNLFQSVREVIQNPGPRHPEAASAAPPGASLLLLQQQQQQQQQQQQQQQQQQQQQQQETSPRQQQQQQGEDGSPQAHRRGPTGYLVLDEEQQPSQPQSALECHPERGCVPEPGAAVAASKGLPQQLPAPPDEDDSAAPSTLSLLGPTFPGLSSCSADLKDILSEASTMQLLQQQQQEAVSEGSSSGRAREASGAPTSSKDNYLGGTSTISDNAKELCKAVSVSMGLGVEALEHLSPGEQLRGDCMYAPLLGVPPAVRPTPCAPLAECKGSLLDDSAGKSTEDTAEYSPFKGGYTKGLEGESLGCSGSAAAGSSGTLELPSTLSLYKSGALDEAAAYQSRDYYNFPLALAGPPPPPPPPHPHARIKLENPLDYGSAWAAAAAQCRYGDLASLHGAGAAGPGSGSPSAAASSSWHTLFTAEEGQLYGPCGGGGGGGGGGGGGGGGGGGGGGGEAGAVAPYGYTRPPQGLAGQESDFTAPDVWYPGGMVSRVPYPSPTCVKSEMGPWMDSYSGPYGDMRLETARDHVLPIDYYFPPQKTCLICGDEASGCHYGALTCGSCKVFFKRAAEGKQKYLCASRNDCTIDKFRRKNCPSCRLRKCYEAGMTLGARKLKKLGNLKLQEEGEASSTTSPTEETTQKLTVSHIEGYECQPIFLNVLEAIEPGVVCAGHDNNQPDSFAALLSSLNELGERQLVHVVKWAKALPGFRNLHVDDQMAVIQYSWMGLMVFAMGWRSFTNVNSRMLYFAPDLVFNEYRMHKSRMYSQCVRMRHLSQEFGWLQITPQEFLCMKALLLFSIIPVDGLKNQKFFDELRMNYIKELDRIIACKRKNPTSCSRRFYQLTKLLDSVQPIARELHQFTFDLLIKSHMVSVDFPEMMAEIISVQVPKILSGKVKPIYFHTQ
Regarding `CCCc1ccc(OC)cc1`, the result was inactive. The result for `CCN=c1cc2oc3cc(NCC)c(C)cc3c(-c3ccccc3C(=O)OCC)c-2cc1C` reads “inactive”; that for `CN(CCO)S(=O)(=O)C(F)(F)C(F)(F)C(F)(F)C(F)(F)C(F)(F)C(F)(F)C(F)(F)C(F)(F)F`, “inactive”. With `COc1ccc(CCO)cc1`, the call was inactive. For `CCCCCCCCCc1ccc(OCCO)cc1`, the call was inactive.

In the case of `CCOC(=O)CC(=O)C(F)(F)C(F)(F)F`, the compound was classed as inactive.

Turning to `C=C(C)C(=O)OCCOC(=O)C(=C)C`, the call was inactive.

Consider `CC1CNCC(C)O1` (stereo not given), for which the call was inactive. Take `C=CCOC(=O)/C=C\C(=O)OCC=C`: the compound was called inactive.

For `C[N+](C)(C)CCCNS(=O)(=O)C(F)(F)C(F)(F)C(F)(F)C(F)(F)C(F)(F)C(F)(F)C(F)(F)C(F)(F)F`, the compound was classed as inactive. The result for `Nc1cc([N+](=O)[O-])ccc1Cl` reads “inactive”; that for `CCCCCCCCCCOC(=O)c1ccccc1C(=O)OCCCCCCCC`, “inactive”. Consider `N#Cc1ccc(C(c2ccc(C#N)cc2)n2cncn2)cc1`, for which the result was inactive.

Take `O=P(O)(O)OCCC(F)(F)C(F)(F)C(F)(F)C(F)(F)C(F)(F)C(F)(F)F`: the compound was called inactive.

For the compound `OCC(O)CC(F)(F)C(F)(F)C(F)(F)C(F)(F)F` (stereo not given), the call was inactive. Consider `CC=CC(F)(F)C(F)(F)C(F)(F)F`, for which the result was inactive. The result for `Cc1ccc2ccc3ccc(C)cc3c2c1` reads “inactive”.

Take `NCC(F)(F)C(F)(F)C(F)(F)C(F)(F)C(F)(F)C(F)(F)C(F)(F)C(F)(F)F`: the compound was called inactive. As for `Oc1ccc(-c2ccccc2)c(Cl)c1`, the compound was classed as inactive. On to `CCOc1ccc(NC(C)=O)cc1`, for which the result was inactive. Turning to `C=CC(=O)OCC(CO)(COCC(COC(=O)C=C)(COC(=O)C=C)COC(=O)C=C)COC(=O)C=C`, the result was inactive.

As for `CCCCC/C=C\CCC=O`, the compound was classed as inactive. As for `FC(F)(F)C(F)(F)C(F)(F)C(F)(F)C(F)(F)C(F)(F)CC1CO1` (stereo not given), the entry is “inactive”; as for `CCCCCCOC(=O)C(C)CC` (stereo not given), “inactive”; as for `C[C@H]1C[C@@H]2[C@H]([C@@H](O)C[C@@]3(C)[C@H]2CC[C@]3(O)C(=O)CO)[C@@]2(C)C=CC(=O)C=C12`, “inactive”. Regarding `C=CC(=O)OCCN(CC)CC`, the call was inactive. In the case of `CC1(C)C2=CCCC(C)(C)[C@]23CC[C@H]1C3`, the result was inactive. Take `Nc1nc2ccc([N+](=O)[O-])cc2s1`: the outcome was inactive. The result for `CCCCCCc1ccc(N)cc1` reads “inactive”. With `Clc1sc(Cl)c(Cl)c1Cl`, the compound was called inactive. As for `C=C(C)C1CC=C(C)C(=O)C1` (stereo not given), the entry is “inactive”; as for `COC(=O)c1ccc([N+](=O)[O-])cc1`, “inactive”. The result for `FC(F)(F)C(F)(F)C(F)(F)CI` reads “inactive”; that for `Clc1cccnc1`, “inactive”; that for `CCCOCCOCCOCCO`, “inactive”. The result for `O=C1C=CC(=O)N1c1ccccc1` reads “inactive”. Take `Cc1ccc(S(=O)(=O)Oc2ccc(N=Nc3ccc(-c4ccc(N=Nc5c(O)ccc6cc(S(=O)(=O)O)cc(S(=O)(=O)O)c56)c(C)c4)cc3C)cc2)cc1`: the compound was classed as inactive. As for `FC(F)(F)COC(OCC(F)(F)F)OCC(F)(F)F`, the entry is “inactive”. On to `CCCCCCCC1CCCC1=O` (stereo not given), for which the result was inactive.

Turning to `CSc1nnc(C(C)(C)C)c(=O)[nH]1`, the call was inactive.

(Values after PubChem BioAssay (EPA / NIEHS).)
